Reference: PubChem BioAssay (Tox21)
Records with an inconclusive call do not appear. Active and inactive are the calls of the source. Unless noted, the call rests on the fitted dose curve.

Experiments:
[1] = Nuclear factor erythroid 2-related factor 2/antioxidant responsive element (Nrf2/ARE) small molecule agonists: qHTS cell viability counter screen in human keratinocytes (AID 1919968; active means well fitted curve in the direction sought with a large enough effect in the repeat runs; an effect the other way counts as inactive or inconclusive; further: nearly all actives have a fitted effect of over 55% in size)
Outline: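 Stably transfected HaCaT (KeratinoSens), 1,500/well. Test agents in DMSO were applied for 23 h, 37 C/5% CO2. CellTiter-Fluor was incubated 1 h before the fluorescence read.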

[2] = Nuclear factor erythroid 2-related factor 2/antioxidant responsive element (Nrf2/ARE) small molecule agonists: luciferase reporter gene qHTS assay in human keratinocytes (AID 1919969); further: nearly all actives have a fitted effect of over 35% in size
[3] = molecular target: Gonadotropin-releasing hormone receptor (Homo sapiens) (UniProt P30968); assay: Human gonadotropin-releasing hormone receptor (GnRHR) small molecule agonists, calcium flux assay in GnRHR-HEK293 cells (AID 1920063); further: nearly all actives have a fitted effect of over 35% in size
Gonadotropin-releasing hormone receptor (Homo sapiens), sequence (P30968 whole entry, looked up): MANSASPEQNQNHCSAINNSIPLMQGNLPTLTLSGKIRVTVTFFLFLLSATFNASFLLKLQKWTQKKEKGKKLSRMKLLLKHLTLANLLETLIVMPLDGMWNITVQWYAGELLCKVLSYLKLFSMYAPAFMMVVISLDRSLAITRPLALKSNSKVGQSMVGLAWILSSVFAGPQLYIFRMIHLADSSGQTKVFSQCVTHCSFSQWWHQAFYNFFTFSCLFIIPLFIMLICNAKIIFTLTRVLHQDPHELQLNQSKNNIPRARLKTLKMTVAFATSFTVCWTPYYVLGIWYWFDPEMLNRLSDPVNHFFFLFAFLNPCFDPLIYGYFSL
Outline: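 Stable human GnRHR HEK293 line. 18 h plating, then calcium dye for 1 h at 37 C. Agonist-mode compound addition from DMSO stocks; fluorescence monitored 3 min.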

[4] = molecular target: KiSS-1 receptor (Homo sapiens) (UniProt Q969F8); assay: Human kisspeptin (KISS1R) small molecule agonists, calcium flux assay in KISS1R-HEK293 cells (AID 1920064; active means well fitted curve in the direction sought with a large enough effect in the repeat runs; an effect the other way counts as inactive or inconclusive)
KiSS-1 receptor (Homo sapiens), sequence (Q969F8 whole entry, looked up): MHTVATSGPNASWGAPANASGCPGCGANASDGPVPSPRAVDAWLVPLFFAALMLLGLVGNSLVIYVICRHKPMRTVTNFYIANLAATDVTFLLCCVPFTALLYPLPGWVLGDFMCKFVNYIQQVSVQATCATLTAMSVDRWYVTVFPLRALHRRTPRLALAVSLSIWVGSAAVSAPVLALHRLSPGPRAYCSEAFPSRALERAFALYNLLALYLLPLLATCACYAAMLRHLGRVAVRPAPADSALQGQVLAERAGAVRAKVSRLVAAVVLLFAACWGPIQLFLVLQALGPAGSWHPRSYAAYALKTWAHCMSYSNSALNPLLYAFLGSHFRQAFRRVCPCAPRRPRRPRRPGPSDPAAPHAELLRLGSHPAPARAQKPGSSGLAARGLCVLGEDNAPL
Outline: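 After overnight (18 h) culture at 37 C/5% CO2, human KISS1R-HEK293 cells received calcium dye for 1 h, then test compound; emission at 540 nm (excitation 480 nm) was tracked for 3 min.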

[5] = G protein-coupled receptor (GPCR) small molecule agonists, calcium flux assay: HEK293 wild type cell line counter screen (AID 1920065)
Outline: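 Following 18 h incubation at 37 C/5% CO2, plates got calcium dye for 1 h; compounds, ATP or DMSO were then pinned in and fluorescence followed kinetically (480/540 nm).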

[6] = p53 small molecule agonists, cell-based qHTS assay with human liver microsomes (AID 1963577)
Outline: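 p53RE-bla reporter cells were pre-incubated 5 h at 37 C, then treated with compounds plus human liver microsomes (0.5 mg/mL final) and NADPH (0.5 mg/mL final) for 16 h at 37 C. Beta-lactamase activity was read by LiveBLAzer fluorescence after 2 h at room temperature.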

[7] = p53 small molecule agonists, cell-based qHTS assay with rat liver microsomes (AID 1963578)
Outline: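 p53RE-bla cells were exposed to compounds together with rat liver microsomes (0.5 mg/mL final) and NADPH (0.5 mg/mL final) for 16 h at 37 C, then read by LiveBLAzer beta-lactamase fluorescence after 2 h at room temperature.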

[8] = p53 small molecule agonists, cell-based qHTS assay with human liver microsomes: qHTS cell viability counter screen (AID 1963579); further: nearly all actives have a fitted effect of over 45% in size
Outline: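 p53RE-bla cells (4,000/well) were pre-incubated 5 h at 37 C, then given compounds in DMSO plus human liver microsomes (0.5 mg/mL final) and NADPH (0.5 mg/mL final) for 16 h at 37 C. Viability was read by CellTiter-Glo luminescence.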

[9] = p53 small molecule agonists, cell-based qHTS assay with rat liver microsomes: qHTS cell viability counter screen (AID 1963580); further: nearly all actives have a fitted effect of over 45% in size
Outline: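 Luminescent ATP readout (CellTiter-Glo, 30 min at room temperature) reports viability of p53RE-bla HCT-116 cells after 16 h at 37 C with test compounds under metabolic activation by rat liver microsomes and NADPH at 0.5 mg/mL final each.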

[10] = p53 small molecule agonists, cell-based qHTS assay: qHTS cell viability counter screen (AID 1963581); further: nearly all actives have a fitted effect of over 45% in size
Outline: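 qHTS counter screen: 16 h compound exposure at 37 C of p53RE-bla HCT-116 cells (4,000 per well, seeded 5 h prior), cell viability by ATP luminescence.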

[11] = p53 small molecule agonists, cell-based qHTS assay (AID 1963582; active means well fitted activation curve with a large enough effect in the signal ratio in the repeat runs, not every such curve was filed as active; the % refers to the signal ratio)
Outline: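 Measured: fluorescence from cleaved LiveBLAzer substrate. System: p53RE-bla cells, 16 h compound treatment at 37 C, 2 h substrate step at room temperature.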

[12] = molecular target: Muscarinic acetylcholine receptor M1 (Homo sapiens) (UniProt P11229); assay: Cholinergic receptor muscarinic 1 (CHRM1) small molecule antagonists, cell-based qHTS assay (AID 1963588); further: nearly all actives have a fitted effect of over 40% in size
Muscarinic acetylcholine receptor M1 (Homo sapiens), sequence (P11229 whole entry, looked up): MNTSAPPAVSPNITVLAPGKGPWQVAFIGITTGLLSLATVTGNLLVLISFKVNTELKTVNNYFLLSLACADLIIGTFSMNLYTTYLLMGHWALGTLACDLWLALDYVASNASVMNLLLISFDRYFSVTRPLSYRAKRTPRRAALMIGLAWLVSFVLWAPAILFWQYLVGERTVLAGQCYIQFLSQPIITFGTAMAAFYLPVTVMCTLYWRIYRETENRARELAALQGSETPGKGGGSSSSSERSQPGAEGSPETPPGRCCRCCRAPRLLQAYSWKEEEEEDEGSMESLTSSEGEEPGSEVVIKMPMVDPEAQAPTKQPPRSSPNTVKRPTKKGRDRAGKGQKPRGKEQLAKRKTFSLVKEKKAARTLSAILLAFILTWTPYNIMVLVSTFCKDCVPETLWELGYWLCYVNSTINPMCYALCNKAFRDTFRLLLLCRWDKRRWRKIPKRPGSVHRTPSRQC
Outline: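 Compounds were tested at 15 concentrations in three independent runs. Dye-loaded CHRM1-CHO cells were exposed 5 min at room temperature before stimulation by acetylcholine added at 50nM. Intracellular calcium was read kinetically on FDSS for 3 min.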

[13] = molecular target: Muscarinic acetylcholine receptor M1 (Homo sapiens) (UniProt P11229); assay: Cholinergic receptor muscarinic 1 (CHRM1) small molecule agonists, cell-based qHTS assay (AID 1963589); further: nearly all actives have a fitted effect of over 35% in size
Outline: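 Kinetic fluorescence (1 s intervals) of calcium-sensitive dye in human M1 CHO cells after compound addition; cells pre-incubated 18 h at 37 C/5% CO2 and dye-loaded 1 h.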

[14] = cAMP Responsive Elements (CRE) small molecule agonists, cell-based qHTS assay (AID 1963590)
Outline: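 Test agents in DMSO were incubated 3 h at 37 C/5% CO2 with CRE-bla HEK 293T cells seeded 18 h earlier; LiveBLAzer B/G FRET substrate was added and read after 2 h at room temperature.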

[15] = cAMP Responsive Elements (CRE) small molecule antagonists, cell-based qHTS assay (AID 1963591; active means well fitted inhibition curve with a large enough effect in the signal ratio in the repeat runs, not every such curve was filed as active; the % refers to the signal ratio)
Outline: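 Reporter line CRE-bla HEK 293T in dialyzed-FBS DMEM; cells preincubated 18 h, treated 3 h with compound plus NKH477 (0.25 uM final); LiveBLAzer FRET, 2 h RT.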

[16] = molecular target: Beta-2 adrenergic receptor (Homo sapiens) (UniProt P07550); assay: Adrenergic beta2 receptor (ADRB2) small molecule antagonists, cell-based qHTS assay (AID 1963592); further: series mostly up to about 92 µM; nearly all actives have a fitted effect of over 50% in size
Beta-2 adrenergic receptor (Homo sapiens), sequence (P07550 whole entry, looked up): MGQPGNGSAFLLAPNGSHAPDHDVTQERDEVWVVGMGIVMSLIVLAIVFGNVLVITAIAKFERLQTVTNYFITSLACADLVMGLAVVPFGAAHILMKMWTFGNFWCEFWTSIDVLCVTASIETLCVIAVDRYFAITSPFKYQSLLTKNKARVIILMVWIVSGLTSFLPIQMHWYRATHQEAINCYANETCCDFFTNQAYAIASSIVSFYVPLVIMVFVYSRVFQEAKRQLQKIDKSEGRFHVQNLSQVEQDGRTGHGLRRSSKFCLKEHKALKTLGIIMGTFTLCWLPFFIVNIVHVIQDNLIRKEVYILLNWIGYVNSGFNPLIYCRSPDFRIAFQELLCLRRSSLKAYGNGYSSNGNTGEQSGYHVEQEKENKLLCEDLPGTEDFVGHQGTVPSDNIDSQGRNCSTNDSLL
Outline: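 Assay format: CHO-ADRB2 cells, 18-20hr seeding at 37C/5% CO2, then compound plus 1nM isoproterenol agonist mix for 0.5hr RT. Homogeneous time-resolved fluorescence cAMP detection after 1hr, expressed as 665/615 nm ratio.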

[17] = molecular target: Beta-2 adrenergic receptor (Homo sapiens) (UniProt P07550); assay: Adrenergic beta2 receptor (ADRB2) small molecule agonists, cell-based qHTS assay (AID 1963593);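 further: CHO cells stably overexpressing human ADRB2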
Outline: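 CHO cells stably over-expressing ADRB2 were plated overnight at 37C, then dosed with compounds plus a stimulation mix containing 100uM IBMX and 25uM Ro-20-1724 for 0.5hr at room temperature. cAMP was measured by HTRF competition, 1hr.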

[18] = molecular target: D(2) dopamine receptor (Homo sapiens) (UniProt P14416); assay: Dopamine D2 receptor (DRD2) small molecule agonists, cell-based qHTS assay (AID 1963594); further: nearly all actives have a fitted effect of over 35% in size
D(2) dopamine receptor (Homo sapiens), sequence (P14416 whole entry, looked up): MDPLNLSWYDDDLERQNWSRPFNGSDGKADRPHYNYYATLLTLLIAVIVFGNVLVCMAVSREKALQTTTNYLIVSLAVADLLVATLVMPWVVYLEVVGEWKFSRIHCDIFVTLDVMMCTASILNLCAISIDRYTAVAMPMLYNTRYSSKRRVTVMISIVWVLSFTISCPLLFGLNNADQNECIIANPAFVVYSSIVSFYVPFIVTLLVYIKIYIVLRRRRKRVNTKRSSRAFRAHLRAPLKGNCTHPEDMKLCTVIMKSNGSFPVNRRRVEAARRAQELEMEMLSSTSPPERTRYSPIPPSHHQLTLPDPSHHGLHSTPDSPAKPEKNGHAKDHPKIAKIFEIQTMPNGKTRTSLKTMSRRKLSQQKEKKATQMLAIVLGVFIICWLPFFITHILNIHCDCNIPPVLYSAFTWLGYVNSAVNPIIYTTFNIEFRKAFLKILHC
Outline: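 HEK293 cells stably expressing DRD2 were cultured 24 h at 37 C, then given Ro20-1724 (0.1 mM final) and compounds for 10 min at room temperature. NKH477 (200nM) was then added for 30 min. cAMP was read by HTRF.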

[19] = molecular target: D(2) dopamine receptor (Homo sapiens) (UniProt P14416); assay: Dopamine D2 receptor (DRD2) small molecule antagonists, cell-based qHTS assay (AID 1963595; active means well fitted inhibition curve with a large enough effect in the signal ratio in the repeat runs, with a control signal flat; the % refers to the signal ratio)
Outline: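 Cells were plated and grown for 24 h at 37 °C. Ro20-1724 (0.1 mM final) went in first, then compound for 10 min. NKH477 (200 nM) with quinpirole (12 nM) followed for 30 min at RT, then HTRF detection reagents for 1 h.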

[20] = molecular target: 5-hydroxytryptamine receptor 2A (Homo sapiens) (UniProt P28223); assay: 5-hydroxytryptamine receptor 2A (HTR2A) small molecule antagonists, cell-based qHTS assay (AID 1963586); further: nearly all actives have a fitted effect of over 45% in size
5-hydroxytryptamine receptor 2A (Homo sapiens), sequence (P28223 whole entry, looked up): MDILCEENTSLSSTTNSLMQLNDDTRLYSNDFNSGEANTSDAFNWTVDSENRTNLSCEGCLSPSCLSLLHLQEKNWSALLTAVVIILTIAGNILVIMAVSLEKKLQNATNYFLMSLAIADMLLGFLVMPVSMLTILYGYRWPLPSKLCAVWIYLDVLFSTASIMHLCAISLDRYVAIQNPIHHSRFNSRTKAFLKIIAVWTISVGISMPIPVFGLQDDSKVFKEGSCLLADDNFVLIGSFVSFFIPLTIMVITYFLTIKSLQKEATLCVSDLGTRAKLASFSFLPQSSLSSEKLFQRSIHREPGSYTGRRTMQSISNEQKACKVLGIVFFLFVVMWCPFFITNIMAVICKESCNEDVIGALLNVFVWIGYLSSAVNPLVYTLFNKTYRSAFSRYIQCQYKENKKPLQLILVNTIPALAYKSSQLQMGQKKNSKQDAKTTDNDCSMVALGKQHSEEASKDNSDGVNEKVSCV
Outline: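 CHO cells stably expressing human HTR2A were plated for 18 h at 37 C, then loaded with calcium dye for 1 h. Compounds were preincubated 5 min at room temperature before DOI (4 nM solution) was added. Kinetic fluorescence was read for 3 min.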
On the % scale 0 is the no-effect control and ±100 the full control effect.

N#Cc1ccc(C2CCCc3cncn32)cc1 (stereo not drawn)
inactive: Potency [1] | Potency [2] | Potency [3] | Potency [4] | Potency [5] | Potency [6] | Potency [7] | Potency [8] | Potency [9] | Potency [10] | Potency [11] | Potency [12] | Potency [13] | Potency [14] | Potency [15] | Potency [16] | Potency [17] | Potency [18] | Potency [19]

CN(C)Cc1ccccc1O
inactive: Potency [1] | Potency [2] | Potency [3] | Potency [4] | Potency [5] | Potency [6] | Potency [7] | Potency [8] | Potency [9] | Potency [10] | Potency [11] | Potency [20] | Potency [12] | Potency [13] | Potency [14] | Potency [15] | Potency [16] | Potency [17] | Potency [18] | Potency [19]

CN(C)c1ccc(/C=C/c2ccc([N+](=O)[O-])cc2)cc1
inactive: activity change, negative = cytotoxicity [1] 0.836% [at 8.39 µM] | activity, positive = activation [2] 12.5% [at 8.39 µM] | activity change [3] 5.74% [at 5.22 µM, stronger effect = higher value] | activation [4] 7.36% [at 6.97 µM] | activation [5] 0.221% [at 5.23 µM] | activation [6] -2.79% [at 5.99 µM] | activation [7] -4.52% [at 5.99 µM] | activity change, negative = cytotoxicity [8] 0.0681% [at 5.99 µM] | activity change, negative = cytotoxicity [9] -5.21% [at 5.99 µM] | activity change, negative = cytotoxicity [10] -1.3% [at 5.99 µM] | activation [11] -2.24% [at 5.99 µM] | activity, negative = inhibition [20] -0.541% [at 5.62 µM] | activity, negative = inhibition [12] -8.69% [at 5.58 µM] | activation [13] 0.732% [at 6.97 µM] | activation [14] -3.18% [at 8.39 µM] | activity change, negative = inhibition [15] 1.12% [at 8.39 µM] | activity change, negative = inhibition [16] 1.64% [at 8.39 µM] | activation [18] -5.78% [at 8.39 µM] | activity change, negative = inhibition [19] -2.29% [at 8.38 µM]

NC(=O)c1ccc([N+](=O)[O-])cc1
inactive: Potency [1] | Potency [2] | Potency [3] | Potency [4] | Potency [5] | Potency [6] | Potency [7] | Potency [8] | Potency [9] | Potency [10] | Potency [11] | Potency [20] | Potency [12] | Potency [13] | Potency [15] | Potency [18] | Potency [19]

C[C@@H]1CCC[C@H](C)N1CCCC(O)(c1ccccc1)c1ccccn1 (stereo partly drawn)
inactive: Potency [1] | Potency [2] | Potency [3] | Potency [4] | Potency [5] | Potency [6] | Potency [7] | Potency [8] | Potency [9] | Potency [10] | Potency [11] | Potency [20] | Potency [12] | Potency [14] | Potency [15] | Potency [16] | Potency [17] | Potency [18] | Potency [19]

CN1C(=O)CC(C)(c2ccccc2)C1=O (stereo not drawn)
inactive: Potency [1] | Potency [2] | Potency [3] | Potency [4] | Potency [5] | Potency [6] | Potency [7] | Potency [8] | Potency [9] | Potency [10] | Potency [11] | Potency [20] | Potency [12] | Potency [13] | Potency [14] | Potency [15] | Potency [16] | Potency [17] | Potency [18] | Potency [19]

CCCC(C)CCC(C)=O (stereo not drawn)
inactive: Potency [1] | Potency [2] | Potency [3] | Potency [4] | Potency [5] | Potency [6] | Potency [7] | Potency [8] | Potency [9] | Potency [10] | Potency [11] | Potency [12] | Potency [13] | Potency [14] | Potency [15] | Potency [16] | Potency [17] | Potency [18] | Potency [19]
